Data taken from PubChem BioAssay (Tox21).
Several values for one entry are separate records, joined by “and”; a condition that tells them apart may be missing. Equal values may be shown once. Inconclusive results are not listed. Entries that show only a call come without a potency. Some structures have more than one record in an assay (separate samples or runs), and their calls can disagree. Activity calls are given as the source filed them. Calls come from the whole dose curve; as a rule, active = well fitted cell-killing curve with a large enough effect in the repeat runs; inconclusive = weak or mixed curves; inactive = no such curve, though single readings can be large or run the other way.

Experiment: qHTS assay for identifying genotoxic compounds that show differential cytotoxicity against isogenic chicken DT40 cell lines with known DNA damage response pathways - Rad54/Ku70 mutant cell line (AID 743015); note: nearly all actives have a fitted effect of over 60% in size
Settings: DT40 Rad54/Ku70 mutant viability, CellTiter-Glo, 40 h; series mostly up to 66.8 µM
From the text: National Center for Advancing Translational Sciences [NCATS]
NIH Chemical Genomics Center [NCGC]
U.S. Environmental Protection Agency [EPA]
National Institutes of Environmental Health Sciences [NIEHS]
National Toxicology Program [NTP]
U.S. Food and Drug Administration [FDA]
DNA repair pathways play a critical role in cellular homeostasis by repairing DNA damage induced by endogenous processes and xenobiotics. Isogenic chicken DT40 cell lines deficient in different DNA repair pathways can be used to identify genotoxic compounds and aid in characterizing the nature of the DNA damage induced. Two DNA repair-deficient cell lines with disrupted genes, Rad54/Ku70 or Rev3, were used to screen the Tox21 10K compound library. Possible genotoxicity was based on the presence of a significant increase in cytotoxicity in one or more of the DNA repair-deficient cell lines compared to that observed in the parental DNA repair-proficient cell line. CellTiter Glo viability assay (Promega, Madison, WI) was used to measure cell viability in these cells after compound treatment. This assay includes the data from the Rad54/Ku70 mutant cell line.
Tox21 Assay Protocol Summary:
300 DT40 mutant cells in 5 uL/well were dispensed into white, solid-bottom 1536-well plates using a Multidrop Combi (ThermoFisher Scientific, Waltham, MA) dispenser. After the assay plates were incubated at 37 C/5% CO2 for approximately 0.5 hour, 23 nL of compounds dissolved in DMSO, positive controls or DMSO only was transferred into the assay plate by a pintool work station (Kalypsys, San Diego, CA). The assay plates were incubated at 37 C/5% CO2 for 40 hours. After 5 uL per well of CellTiter-Glo reagent was added into each well of the assay plates, the plates were incubated for 30 min at room temperature and the luminescence intensity of the plates was measured using a ViewLux (PerkinElmer, Shelton, CT) plate reader.
Potency is the fitted concentration of half-maximal effect.

| SMILES | Potency |
| --- | --- |
| CCCCCCCCCCCCCCCC(=O)OCC | inactive |
| O=C(O)CCCc1c[nH]c2ccccc12 | inactive |
| BrC(Br)C(Br)Br | inactive |
| O=[N+]([O-])c1ccc2ncccc2c1 | inactive |
| CN1C(CSCC(F)(F)F)Nc2cc(Cl)c(S(N)(=O)=O)cc2S1(=O)=O (stereo not given) | 23.7 µM (active) |
| CCC(C)(C)C(=O)O | inactive |
| COC(=O)c1sccc1S(N)(=O)=O | inactive |
| O=c1[nH][nH]c(=O)c2cc([N+](=O)[O-])ccc12 | inactive |
| O=C(Nc1ccc(C(=O)O)c(O)c1)c1ccccc1 | inactive |
| COc1ccc(/C=C/C(=O)c2ccc(OC)cc2OC)cc1 | 18.8 µM (active) |
| O=C(O)CCC(=O)c1ccc(-c2ccccc2)cc1 | inactive |
| c1ccc(CNc2ncnc3c2ncn3C2CCCCO2)cc1 (stereo not given) | 61.1 µM (active) |
| CCN(Cc1cccc(S(=O)(=O)O)c1)c1ccc(C(=C2C=CC(=[N+](CC)Cc3cccc(S(=O)(=O)O)c3)C=C2)c2ccc(O)cc2S(=O)(=O)[O-])cc1 | 11.7 µM (active) |
| CC1C(C)(C)C2=C(C(=O)CCC2)C1(C)C (stereo not given) | inactive |
| COc1cc(S(=O)(=O)Nc2ccccc2)c(OC)cc1N | inactive |
| C[C@@H]1[C@H](O)[C@@H](C)/C=C/C=C\C=C\C=C\C=C\C=C\C=C\[C@H](O[C@@H]2O[C@H](C)[C@@H](O)[C@H](N)[C@@H]2O)C[C@@H]2O[C@](O)(C[C@@H](O)C[C@@H](O)[C@H](O)CC[C@@H](O)C[C@@H](O)CC(=O)O[C@H]1C)C[C@H](O)[C@H]2C(=O)O (stereo in doubt) | inactive and 61.1 µM (active) |
| Cc1ccc2c(c1[N+](=O)[O-])C(=O)c1ccccc1C2=O | 30 µM (active) |
| CC(C)(C)NCC(O)COc1cccc2c1C[C@H](O)[C@H](O)C2 (stereo not given in full) | inactive |
| CC(C)Cc1ccc(CC(=O)O)cc1 | inactive |
| C=CC(=O)O | inactive |

| SMILES | Potency |
| --- | --- |
| O=C(O)CCC(=O)OC[C@@H](NC(=O)C(Cl)Cl)[C@H](O)c1ccc([N+](=O)[O-])cc1 | inactive |
| O=P(O)(O)Oc1ccccc1 | inactive |
| CCN(CC)CCOc1ccccc1C(=O)CCc1ccccc1 | 26.6 µM (active) |
| CC(=O)C(=O)CC(C)C | inactive |
| COC(CC(C)CCCC(C)(C)O)OC (stereo not given) | inactive |
| CC(C)C(=O)OCCOc1ccccc1 | inactive |
| CCC1CCC(CCC(=O)O)C1 (stereo not given) | inactive |
| O=C(NC(Cc1cc(=O)[nH]c2ccccc12)C(=O)O)c1ccc(Cl)cc1 (stereo not given) | inactive |
| COC(C)(C)OC | inactive |
| COc1ccc(C)cc1 | inactive |
| O=c1[nH]c2cc(C(F)(F)F)c(N3CCOCC3)cc2n(CP(=O)(O)O)c1=O | inactive |
| CC[C@@H](CO)NCCN[C@@H](CC)CO | inactive |
| Nc1cccc2c(N)cccc12 | 41.6 µM (active) |
| C=CC(=O)NC(C)C | inactive |
| Cc1ccc2c(c1)CCCN2 | inactive |
| CCC(=O)OCc1ccc(OC)cc1 | inactive |
| CCCCCCOC(=O)CCCCC | inactive |
| Cc1ccc(Cl)cc1N | inactive |
| CC(=O)NCCO | inactive |
| CN=C(N)NC(=O)Nc1c(C)cccc1C | inactive |
